{"source": "PubChem BioAssay (NCI)", "note": "Where “and” joins values, the source holds several entries; their conditions need not be identical. Identical values can stand only once. This is part of a sample that, as a whole, favours compounds with a hit. Of some 83,000 tested, about 20% had one in any assay.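 48-hour exposure, single concentration, 96-well plates; percent growth endpoint where 0 means no net growth. Active: below 10.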 Calls of active or inactive are those of the source.", "data": [{"tested_on": "MDA-MB-468 breast", "experiment": "NCI-60 one-dose screen, 48 h (100 = growth as untreated, 0 = no growth, -100 = all killed)", "conditions": "10 µM unless noted", "values": [{"smiles": "NC(=S)N1N=C(c2ccc(Cl)cc2)CC1c1cc2ccccc2[nH]c1=O", "note": "(stereo not given)", "growth": "111% (inactive)"}, {"smiles": "c1ccc2c[n+](Cc3ccc4ccccc4n3)ccc2c1", "growth": "-0.701% (active)"}, {"smiles": "Cc1cc(NCCCCNc2ccnc3cc(Cl)ccc23)nc(Nc2ccc(C(=O)N3CCCC3)cc2)n1", "growth": "-26.6% (active)"}, {"smiles": "CCOC(=O)c1cnn(CC(C)O)c1NC(=O)NCc1cccc(F)c1", "note": "(stereo not given)", "growth": "105% (inactive)"}, {"smiles": "CCCCNC(=O)Oc1ccc(/C(=C(\\C)c2ccccc2)c2ccc(OCCN(CC)CC)cc2)cc1", "growth": "70.3% (inactive)"}, {"smiles": "COc1ccc(-c2nc3sccn3c2/C=C/C(=O)c2cc(F)cc(F)c2)cc1", "growth": "85.8% (inactive)"}, {"smiles": "NS(=O)(=O)Oc1cccc(-c2nc3sccn3c2-c2ccccc2)c1", "growth": "18.6% (inactive)"}, {"smiles": "O=C(/C(=N/O)S(=O)(=O)c1ccccc1)c1cccs1", "growth": "101% (inactive)"}, {"smiles": "COc1ccc2c(c1)CC[C@@H]1[C@@H]2CC[C@]2(C)[C@@H](O)C(=O)C[C@@H]12", "growth": "109% (inactive)"}, {"smiles": "Cc1ccc(Nc2cccc3ccccc23)cc1", "growth": "-11.7% (active)"}, {"smiles": "Cc1ccc(S(=O)(=O)OCC#CCOS(=O)(=O)c2ccc(C)cc2)cc1", "growth": "-25.3% (active)"}, {"smiles": "C/C=C/C/C=C/[C@H](C)C[C@H](O)[C@@H]1C[C@@H]2O[C@H]2/C=C/[C@@H]2OC(C)(C)O[C@H]2/C=C/C[C@H](C)CC(=O)O1", "growth": "59.8% (inactive)"}, {"smiles": "Cc1nc2nc(SCC(=O)O)[nH]c2c(=O)[nH]1", "growth": "106% (inactive)"}, {"smiles": "COC(=O)CCCCN=Cc1c(O)c(O)c(C(C)C)c2cc(C)c(-c3c(C)cc4c(C(C)C)c(O)c(O)c(C=NCCCCC(=O)OC)c4c3O)c(O)c12", "growth": "18.6% (inactive)"}, {"smiles": "N/C(=N\\O)c1ncc(-c2ccc(C(F)(F)F)cc2)c(NC2CCCCCC2)n1", "growth": "-20.4% [100 µM] (active)"}, {"smiles": "O=C(/C=C/c1cccc(Nc2ccnc3cc(Cl)ccc23)c1)c1ccc(Cl)cc1", "growth": "27.6% (inactive)"}, {"smiles": "CCN(CC)c1ccc(C(=N)c2ccc(N(CC)CC)cc2)cc1", "growth": "-24.8% (active)"}, {"smiles": "O=C1/C(=C/c2ccc(O)c(O)c2)COc2ccc(-c3ccccc3)cc21", "growth": "6.16% (active)"}, {"smiles": "COC(=O)c1cc(Nc2ccc(O)c3c2C(=O)c2c([N+](=O)[O-])ccc(O)c2C3=O)cc(C(=O)OC)c1", "growth": "71.9% (inactive)"}, {"smiles": "c1ccc2c(-c3nc(-c4c[nH]c5ccncc45)cs3)c[nH]c2c1", "growth": "-9.84% (active)"}, {"smiles": "COc1ccc(-c2nn(-c3cccc(NC(=O)c4ccc5c(c4)OCCO5)c3)cc2-c2ccncc2)cc1Cl", "growth": "26.2% (inactive)"}, {"smiles": "CC(=O)ON1CCCC(P(=O)(OCOC(=O)C(C)(C)C)OCOC(=O)C(C)(C)C)C1=O", "note": "(stereo not given)", "growth": "-21.2% (active)"}, {"smiles": "O=C(Nc1ccc(N=Cc2c(O)[nH]c3ccccc23)cc1)Nc1nccs1", "growth": "-2.28% (active)"}, {"smiles": "N#Cc1c(-c2ccc(Cl)cc2)nc(N/N=C/c2cccc(Br)c2)nc1N1CCOCC1", "growth": "76.7% (inactive)"}, {"smiles": "CC1(C)CC[C@]2(c3nnc(-c4ccncc4)o3)CC[C@]3(C)C(=CC[C@@H]4[C@@]5(C)CCC(=O)C(C)(C)[C@@H]5CC[C@]43C)[C@@H]2C1", "growth": "80% (inactive)"}, {"smiles": "CCc1c(C(=O)Nc2ccc3ccccc3c2)[nH]c(C)c1C(C)=O", "growth": "83.7% (inactive)"}, {"smiles": "O=[N+]([O-])c1cccc(/C=N\\Nc2ccccc2)c1", "growth": "81.4% (inactive)"}, {"smiles": "CCCN1CC(c2ccc(OC)c(OC)c2)=C(c2cn(C(=O)OCC)c3ccccc23)C1=O", "growth": "6.47% (active)"}, {"smiles": "COC(=O)c1c2c(c(C)[n+]([O-])c1C)C(=O)C=C(NCc1cccc(Cl)c1)C2=O", "growth": "-66.3% (active)"}, {"smiles": "O=C1/C(=C/c2ccc([N+](=O)[O-])s2)Oc2ccc(Br)cc21", "growth": "-40.2% (active)"}, {"smiles": "Nc1nc(-c2ccc(Cl)cc2)cc(-c2cc3ccccc3oc2=O)n1", "growth": "94% (inactive)"}, {"smiles": "COCCOC(=O)COc1ccc(OC)cc1", "growth": "95.6% (inactive)"}, {"smiles": "CC[C@H](CC[C@@H](C)[C@H]1CC[C@H]2[C@@H]3CC=C4C[C@@H](O)CC[C@]4(C)[C@H]3CC[C@]12C)C(C)C", "growth": "98.7% (inactive) and 91.8% (inactive)"}, {"smiles": "O=C(CN1CCCCC1)Nc1nc(-c2cc3ccccc3oc2=O)cs1", "growth": "96.3% (inactive)"}, {"smiles": "O=[N+]([O-])c1ccc(-c2ncc(-c3ccc(O)cc3O)[nH]2)cc1", "growth": "107% (inactive)"}, {"smiles": "CC(C)(C)Nc1nc2c(OCCc3ccccc3)cccn2c1-c1ccc(O)cc1", "growth": "26% (inactive)"}, {"smiles": "CCc1ccc(-c2ccc(Nc3ccccc3)nn2)cc1S(N)(=O)=O", "growth": "34.4% (inactive)"}, {"smiles": "Cc1[nH]c(C(=O)Nc2ccc(C(=O)NCCN)cc2OC(C)C)c(Cl)c1Cl", "growth": "-43.6% (active)"}, {"smiles": "COc1ccc2c(c1)N(CCO)C1=C(C(=O)OC1)C2c1cccc(Br)c1", "note": "(stereo not given)", "growth": "12.9% (inactive)"}, {"smiles": "C#C[C@@]1(O)[C@@H](CO)O[C@@H](n2cc(-c3ccco3)c3c(N)ncnc32)[C@@H]1O", "growth": "49.5% (inactive)"}]}]}
